The list is not random: actives were taken first. Their share in the collection is about 0.9%.
CDC25B CDK2 inh = human CDC25B-CDK2/CyclinA binding inhibition | actives 0.72% (n = 94,000) | z-score (test concentration not listed) | HTRF CDC25B-CDK2/CyclinA binding, anti-His/anti-Flag; active compounds read high | P30305+P24941 | AID 1259370; in the data active means z-score above about 3.2
TAR Tat displ = HIV-1 TAR-Tat binding disruption; HIV-1 TAR RNA, Tat peptide displacement FRET; active compounds read high; z-score (test concentration not listed); actives 0.6% (n = 100,000); active means z-score of 3 or more in at least 2 runs
Hits are given with their value; ! = a repeat was not active.

For N#CC1=C(N)Oc2c(c(=O)oc3ccccc23)C1c1cccc(Br)c1 (stereo unspecified) the results were CDC25B CDK2 inh inactive.
For CCCCCn1c(N)c(C(=O)OCC)c2nc3ccccc3nc21 the results were CDC25B CDK2 inh inactive.
`Fc1cccc(CNCCc2c[nH]c3ccccc23)c1` gave CDC25B CDK2 inh 8.01 and TAR Tat displ inactive.
`Cc1ccc(-n2nc(C)c3c2NC(=O)CSC3c2ccc(C)cc2C)cc1` (stereo unspecified) gave CDC25B CDK2 inh inactive and TAR Tat displ inactive.
For O=[N+]([O-])c1ccc(O)c([N+](=O)[O-])c1 the results were TAR Tat displ inactive.
For COc1ccc(Cc2nccc3cc(OC)c(OC)cc23)cc1OC the results were CDC25B CDK2 inh 13 and TAR Tat displ inactive.
O=C1C2CCN(CC2)C1Cc1ccc(OCCOc2ccccc2)cc1 (stereo unspecified) was read as CDC25B CDK2 inh inactive and TAR Tat displ inactive.
`CCC1(C(=O)c2ccc(Cl)cc2)C2c3cc(Br)ccc3OC(=O)C21C(=O)OC` (stereo unspecified) gave CDC25B CDK2 inh inactive and TAR Tat displ inactive.
`O=[N+]([O-])c1cc(O)c(O)c([N+](=O)[O-])c1` gave CDC25B CDK2 inh inactive and TAR Tat displ 9.5.
For c1ccc(-n2cccc2-c2nc(N3CC3)nc(N3CC3)n2)cc1 the results were CDC25B CDK2 inh 16.
For C=CCOc1ccc(C2SCC(=O)Nc3c2c(C)nn3-c2nc(C)cc(C)n2)cc1 (stereo unspecified) the results were CDC25B CDK2 inh inactive and TAR Tat displ inactive.
Screening CC(C)C1OCC2(COC(=O)c3cccnc3)COC(C(C)C)N12 (stereo unspecified) returned CDC25B CDK2 inh inactive.
`O=C1C2CCN(CC2)C1Cc1ccco1` (stereo unspecified) gave CDC25B CDK2 inh 12.
[Cl-].[Cl][Pt].[NH2-].[NH2-].c1ccncc1 was read as CDC25B CDK2 inh 3.7.
`c1ccc(CNCCc2c[nH]c3ccccc23)cc1` gave CDC25B CDK2 inh inactive and TAR Tat displ inactive.
CN1CC=C(c2noc(CCC(=O)N3CCN(c4ccccn4)CC3)n2)CC1 was read as CDC25B CDK2 inh inactive.
`CN1C2CCC1CC(OC(=O)c1cncc(Br)c1)C2` (stereo unspecified) gave CDC25B CDK2 inh inactive.
Cc1cc(C)nc(-n2nc(C)c3c2NC(=O)CSC3c2ccc(Br)cc2)n1 (stereo unspecified) was read as CDC25B CDK2 inh inactive and TAR Tat displ inactive.
CCCCP(=S)(C(C)C)C(C)C was read as CDC25B CDK2 inh inactive.
For COC(C)C(O)(C(=O)OCC1=CCN2CC[C@H](O)C12)C(C)C (stereo partly specified) the results were TAR Tat displ inactive.
Screening c1cnc2c(c1)nnn2C1CCNCC1 returned TAR Tat displ inactive.
CC(C)OP(=S)(OC(C)C)O[Si](C)(C)C was read as CDC25B CDK2 inh inactive.
For CC[C@@H](CO)NC(=O)[C@@H]1C=C2c3cccc4c3c(cn4C)C[C@H]2N(C)C1 the results were CDC25B CDK2 inh inactive.
COc1cc2c3c(c1OC)-c1ccccc1CC3N(C)CC2 (stereo unspecified) was read as TAR Tat displ inactive.
Screening COc1cc2c(cc1O)CC1c3c(cc(O)c(OC)c3-2)CCN1C (stereo unspecified) returned TAR Tat displ 7.7.
For CCn1nc(-c2ccccc2)nc2c(=O)n(C)c(=O)nc1-2 the results were CDC25B CDK2 inh inactive and TAR Tat displ inactive.
For COc1cc2c(cc1O)C[C@H]1c3c(cc(O)c(OC)c3-2)CCN1C the results were TAR Tat displ 12.9.
`C[C@@H]1NCCc2cc(O)c(O)cc21` gave TAR Tat displ 19.3.
Screening NC(=Nc1ccccc1)Nc1ccccc1 (tested in a mixture with another compound) returned CDC25B CDK2 inh inactive.
For Cc1cc(C)nc(-n2nc(-c3ccccc3)c3c2NC(=O)CSC3c2ccccc2)n1 (stereo unspecified) the results were CDC25B CDK2 inh inactive and TAR Tat displ inactive.
CCOc1ccc(C2SCC(=O)Nc3c2c(=O)[nH]n3C2CCCCC2)cc1 (stereo unspecified) was read as CDC25B CDK2 inh inactive and TAR Tat displ inactive.
Screening CNCCc1c[nH]c2ccc(O)cc12 returned CDC25B CDK2 inh 9.78.
CO[C@@H]1[C@H](OC(=O)NC(=O)CCl)CC[C@]2(CO2)[C@H]1[C@@]1(C)O[C@@H]1CC=C(C)C was read as TAR Tat displ inactive.
For CO[C@@H]1C(O)[C@H](O[C@H]2CC[C@@]3(C=O)[C@H](CC[C@@H]4[C@@H]3CC[C@]3(C)[C@@H](C5=CC(=O)OC5)CC[C@]43O)C2)OC(C)[C@@H]1O (stereo partly specified) the results were TAR Tat displ inactive.
For C[C@H]1CC[C@@H]2N(C1)C[C@H]1[C@@H]3C[C@H]4[C@@H](CC(=O)[C@H]5C[C@@H](O)CC[C@@]54C)[C@@H]3CC[C@@H]1[C@]2(C)O the results were TAR Tat displ inactive.
For CCOC(=O)C12C(=O)Oc3ccc(Br)cc3C1C2(CC)C(=O)c1ccccc1 (stereo unspecified) the results were CDC25B CDK2 inh 15.2 and TAR Tat displ inactive.
CCc1ccc(CNCCc2c[nH]c3ccccc23)cc1 was read as CDC25B CDK2 inh inactive and TAR Tat displ inactive.
Screening Cc1c(C(=O)N2CCC3(CC2)OCCO3)sc2ncn(CC(=O)N3CC(C)CC(C)C3)c(=O)c12 (stereo unspecified) returned CDC25B CDK2 inh inactive.
Screening CC1c2cccn2-c2ccccc2CN1C(=O)Nc1cc(F)ccc1F (stereo unspecified) returned TAR Tat displ inactive.
CCc1ccc(CN2CCN(Cc3cc(Br)ccc3O)CC2)cc1 was read as CDC25B CDK2 inh inactive and TAR Tat displ inactive.
`O=C(Nc1ccccc1)Nc1cnns1` gave CDC25B CDK2 inh 20.2 and TAR Tat displ inactive.
`C=CC[N+]12CN3CN(CN(C3)C1)C2` gave CDC25B CDK2 inh 4.34.
`Cc1nccc2c1[nH]c1ccccc12` gave CDC25B CDK2 inh inactive and TAR Tat displ 19.1.
For Cc1[nH]nc2c1C(c1ccc(F)cc1)SCC(=O)N2 (stereo unspecified) the results were CDC25B CDK2 inh inactive and TAR Tat displ inactive.
COC(=O)c1sc2nc3c(cc2c1N)CN(C)CC3 was read as CDC25B CDK2 inh inactive and TAR Tat displ inactive.
For COc1ccc(CCNCc2ccc(OC)c(OC)c2)cc1OC the results were CDC25B CDK2 inh inactive and TAR Tat displ inactive.
Screening C[C@H](N)[C@H](O)c1ccc(O)c(O)c1 returned TAR Tat displ 8.24.
CC[C@@H](C)C(=O)O[C@H]1[C@H](O)[C@H]2[C@@H](CN3C[C@@H](C)CC[C@H]3[C@@]2(C)O)[C@@H]2C[C@]34OC5(O)[C@@H](OC(=O)C(C)(O)C(C)O)CC[C@@]3(C)[C@@H]5[C@@H](OC(C)=O)[C@@H](OC(C)=O)[C@H]4[C@@]21O (stereo partly specified) was read as TAR Tat displ 10.

Compound activity deposited in PubChem BioAssay by Center for Chemical Genomics, University of Michigan.
